# In ChEMBL document CHEMBL1961873, “Compounds: GSK PKIS; Assays: Nanosyn kinase panel” (2012):
# How the values were obtained:
# [1] = target: Serine/threonine-protein kinase MARK2 (Homo sapiens) (UniProt Q7KZI7); settings: at 1 µM
# [2] = target: PAS domain-containing serine/threonine-protein kinase (Homo sapiens) (UniProt Q96RG2); settings: at 0.1 µM
# [3] = target: PAS domain-containing serine/threonine-protein kinase (Homo sapiens) (UniProt Q96RG2); settings: at 1 µM
# [4] = target: Phosphorylase b kinase gamma catalytic chain, skeletal muscle/heart isoform (Homo sapiens) (UniProt Q16816); settings: at 0.1 µM
# [5] = target: Phosphorylase b kinase gamma catalytic chain, skeletal muscle/heart isoform (Homo sapiens) (UniProt Q16816); settings: at 1 µM
# [6] = target: T1, Phosphorylase b kinase gamma catalytic chain, liver/testis isoform (Homo sapiens) (UniProt P15735); settings: at 0.1 µM
# T1 sequence (whole entry): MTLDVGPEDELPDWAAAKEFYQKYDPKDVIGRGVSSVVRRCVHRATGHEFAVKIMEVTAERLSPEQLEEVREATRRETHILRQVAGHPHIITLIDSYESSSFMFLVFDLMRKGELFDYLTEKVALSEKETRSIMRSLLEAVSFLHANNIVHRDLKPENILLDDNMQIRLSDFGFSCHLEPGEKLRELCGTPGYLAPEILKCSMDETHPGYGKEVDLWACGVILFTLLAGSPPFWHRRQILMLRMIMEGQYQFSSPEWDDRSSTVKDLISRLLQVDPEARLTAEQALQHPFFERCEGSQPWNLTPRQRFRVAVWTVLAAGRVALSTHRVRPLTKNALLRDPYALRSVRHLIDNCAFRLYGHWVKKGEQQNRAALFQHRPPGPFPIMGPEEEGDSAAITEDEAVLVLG
# [7] = target: T1, Phosphorylase b kinase gamma catalytic chain, liver/testis isoform (Homo sapiens); settings: at 1 µM
# [8] = target: Serine/threonine-protein kinase pim-1 (Homo sapiens) (UniProt P11309); settings: at 0.1 µM
# [9] = target: Serine/threonine-protein kinase pim-1 (Homo sapiens) (UniProt P11309); settings: at 1 µM
# [10] = target: Serine/threonine-protein kinase pim-2 (Homo sapiens) (UniProt Q9P1W9); settings: at 0.1 µM
# [11] = target: Serine/threonine-protein kinase pim-2 (Homo sapiens) (UniProt Q9P1W9); settings: at 1 µM
# [12] = target: Serine/threonine-protein kinase pim-3 (Homo sapiens) (UniProt Q86V86); settings: at 0.1 µM
# [13] = target: Serine/threonine-protein kinase pim-3 (Homo sapiens) (UniProt Q86V86); settings: at 1 µM
# [14] = target: T2, MAP kinase-activated protein kinase 5 (Homo sapiens) (UniProt Q8IW41); settings: at 0.1 µM
# T2 sequence (whole entry): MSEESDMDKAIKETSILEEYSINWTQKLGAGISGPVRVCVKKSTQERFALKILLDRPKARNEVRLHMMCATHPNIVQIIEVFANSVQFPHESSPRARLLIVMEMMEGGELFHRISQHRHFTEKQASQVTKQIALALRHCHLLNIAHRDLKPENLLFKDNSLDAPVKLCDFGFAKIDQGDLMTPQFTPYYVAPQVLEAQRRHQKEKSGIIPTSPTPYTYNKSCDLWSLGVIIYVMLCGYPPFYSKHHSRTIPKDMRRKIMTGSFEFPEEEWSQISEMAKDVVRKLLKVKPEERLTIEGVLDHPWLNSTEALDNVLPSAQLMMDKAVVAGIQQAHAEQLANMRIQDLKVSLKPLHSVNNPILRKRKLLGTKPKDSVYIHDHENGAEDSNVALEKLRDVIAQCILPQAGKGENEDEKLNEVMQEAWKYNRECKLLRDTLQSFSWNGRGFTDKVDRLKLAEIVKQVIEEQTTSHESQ
# [15] = target: T2, MAP kinase-activated protein kinase 5 (Homo sapiens); settings: at 1 µM
# [16] = target: Serine/threonine-protein kinase SIK1 (Homo sapiens) (UniProt P57059); settings: at 0.1 µM
# [17] = target: Serine/threonine-protein kinase SIK1 (Homo sapiens) (UniProt P57059); settings: at 1 µM
# [18] = target: Serine/threonine-protein kinase SIK2 (Homo sapiens) (UniProt Q9H0K1); settings: at 0.1 µM
# [19] = target: Serine/threonine-protein kinase SIK2 (Homo sapiens) (UniProt Q9H0K1); settings: at 1 µM
# [20] = target: T3, Serine/threonine-protein kinase TBK1 (Homo sapiens) (UniProt Q9UHD2); settings: at 0.1 µM;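 note: values are the mean TBK1 inhibition, taken from the GSK PKIS screening data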
# T3 sequence (whole entry): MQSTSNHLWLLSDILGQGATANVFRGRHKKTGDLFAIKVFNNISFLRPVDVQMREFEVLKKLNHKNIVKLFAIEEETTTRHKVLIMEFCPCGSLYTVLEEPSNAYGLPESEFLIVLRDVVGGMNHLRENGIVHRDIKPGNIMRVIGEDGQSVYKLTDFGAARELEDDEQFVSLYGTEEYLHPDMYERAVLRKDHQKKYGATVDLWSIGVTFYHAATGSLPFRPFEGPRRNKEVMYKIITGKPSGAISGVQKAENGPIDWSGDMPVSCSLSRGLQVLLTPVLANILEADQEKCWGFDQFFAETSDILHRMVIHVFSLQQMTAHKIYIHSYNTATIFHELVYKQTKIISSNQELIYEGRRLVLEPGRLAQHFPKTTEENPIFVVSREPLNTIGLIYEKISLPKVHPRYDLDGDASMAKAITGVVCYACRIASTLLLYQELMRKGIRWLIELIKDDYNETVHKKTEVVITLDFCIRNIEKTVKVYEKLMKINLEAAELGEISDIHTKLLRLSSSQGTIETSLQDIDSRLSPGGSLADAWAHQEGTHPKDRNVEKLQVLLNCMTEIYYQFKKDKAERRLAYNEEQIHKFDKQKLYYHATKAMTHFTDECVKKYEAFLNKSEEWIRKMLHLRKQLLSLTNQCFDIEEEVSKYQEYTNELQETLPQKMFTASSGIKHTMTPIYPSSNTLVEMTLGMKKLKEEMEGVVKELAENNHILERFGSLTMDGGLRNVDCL
# Phosphorylase b kinase gamma catalytic chain, skeletal muscle/heart isoform (Homo sapiens), sequence (Q16816 whole entry, looked up, canonical isoform): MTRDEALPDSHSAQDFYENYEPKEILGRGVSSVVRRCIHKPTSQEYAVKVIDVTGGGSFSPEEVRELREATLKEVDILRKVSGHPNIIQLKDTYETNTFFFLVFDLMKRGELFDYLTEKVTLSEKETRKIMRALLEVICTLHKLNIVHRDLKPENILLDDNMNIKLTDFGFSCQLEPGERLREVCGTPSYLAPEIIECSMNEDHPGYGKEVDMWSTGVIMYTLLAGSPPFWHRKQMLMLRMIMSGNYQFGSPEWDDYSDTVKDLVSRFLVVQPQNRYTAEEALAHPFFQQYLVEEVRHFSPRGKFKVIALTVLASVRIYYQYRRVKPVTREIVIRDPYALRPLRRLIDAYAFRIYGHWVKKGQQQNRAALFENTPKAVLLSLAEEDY
# Serine/threonine-protein kinase SIK2 (Homo sapiens), sequence (Q9H0K1 whole entry, looked up): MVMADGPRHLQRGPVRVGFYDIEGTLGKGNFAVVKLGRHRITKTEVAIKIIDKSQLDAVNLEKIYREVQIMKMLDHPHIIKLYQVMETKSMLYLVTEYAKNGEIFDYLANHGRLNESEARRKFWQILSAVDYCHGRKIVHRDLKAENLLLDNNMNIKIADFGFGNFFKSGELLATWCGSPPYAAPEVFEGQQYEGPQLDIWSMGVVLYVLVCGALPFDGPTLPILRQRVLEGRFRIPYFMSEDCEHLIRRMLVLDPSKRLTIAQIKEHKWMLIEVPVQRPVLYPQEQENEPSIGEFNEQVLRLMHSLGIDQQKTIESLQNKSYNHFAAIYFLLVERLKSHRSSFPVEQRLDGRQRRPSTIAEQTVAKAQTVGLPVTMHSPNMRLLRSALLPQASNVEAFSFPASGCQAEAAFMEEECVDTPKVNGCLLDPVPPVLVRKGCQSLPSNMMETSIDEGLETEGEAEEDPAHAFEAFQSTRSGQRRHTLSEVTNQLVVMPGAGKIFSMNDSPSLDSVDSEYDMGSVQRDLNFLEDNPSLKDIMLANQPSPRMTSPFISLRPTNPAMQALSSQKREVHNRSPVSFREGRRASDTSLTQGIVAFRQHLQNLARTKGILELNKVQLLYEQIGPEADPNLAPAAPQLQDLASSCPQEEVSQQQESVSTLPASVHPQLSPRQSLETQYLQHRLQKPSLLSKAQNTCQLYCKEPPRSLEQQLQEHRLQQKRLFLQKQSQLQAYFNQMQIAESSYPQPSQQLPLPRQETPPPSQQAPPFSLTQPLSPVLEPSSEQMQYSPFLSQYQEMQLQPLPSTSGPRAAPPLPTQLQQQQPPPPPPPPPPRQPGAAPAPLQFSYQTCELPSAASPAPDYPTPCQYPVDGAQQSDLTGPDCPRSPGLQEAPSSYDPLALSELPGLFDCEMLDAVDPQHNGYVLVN
# Serine/threonine-protein kinase MARK2 (Homo sapiens), sequence (Q7KZI7 whole entry, the tested form may be a part): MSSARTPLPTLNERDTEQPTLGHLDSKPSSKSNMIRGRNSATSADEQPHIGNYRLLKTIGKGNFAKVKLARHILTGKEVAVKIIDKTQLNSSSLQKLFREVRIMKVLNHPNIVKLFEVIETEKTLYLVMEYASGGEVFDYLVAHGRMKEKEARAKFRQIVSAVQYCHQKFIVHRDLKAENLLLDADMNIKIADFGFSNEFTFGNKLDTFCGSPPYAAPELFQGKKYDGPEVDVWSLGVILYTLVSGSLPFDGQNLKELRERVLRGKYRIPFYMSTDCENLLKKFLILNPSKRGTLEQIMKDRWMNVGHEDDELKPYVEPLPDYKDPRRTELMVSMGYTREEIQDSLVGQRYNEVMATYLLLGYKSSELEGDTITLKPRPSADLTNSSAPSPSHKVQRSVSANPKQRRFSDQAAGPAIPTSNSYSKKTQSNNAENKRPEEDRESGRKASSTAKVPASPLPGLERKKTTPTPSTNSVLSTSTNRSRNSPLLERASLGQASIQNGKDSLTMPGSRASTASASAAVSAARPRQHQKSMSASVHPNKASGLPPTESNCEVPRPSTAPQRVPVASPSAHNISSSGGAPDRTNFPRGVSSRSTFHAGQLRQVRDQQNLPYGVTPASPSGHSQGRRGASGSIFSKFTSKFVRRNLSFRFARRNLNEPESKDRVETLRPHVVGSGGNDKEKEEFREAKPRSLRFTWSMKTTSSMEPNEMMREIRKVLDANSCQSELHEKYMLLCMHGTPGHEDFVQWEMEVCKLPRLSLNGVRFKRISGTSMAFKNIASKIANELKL
# Serine/threonine-protein kinase SIK1 (Homo sapiens), sequence (P57059 whole entry): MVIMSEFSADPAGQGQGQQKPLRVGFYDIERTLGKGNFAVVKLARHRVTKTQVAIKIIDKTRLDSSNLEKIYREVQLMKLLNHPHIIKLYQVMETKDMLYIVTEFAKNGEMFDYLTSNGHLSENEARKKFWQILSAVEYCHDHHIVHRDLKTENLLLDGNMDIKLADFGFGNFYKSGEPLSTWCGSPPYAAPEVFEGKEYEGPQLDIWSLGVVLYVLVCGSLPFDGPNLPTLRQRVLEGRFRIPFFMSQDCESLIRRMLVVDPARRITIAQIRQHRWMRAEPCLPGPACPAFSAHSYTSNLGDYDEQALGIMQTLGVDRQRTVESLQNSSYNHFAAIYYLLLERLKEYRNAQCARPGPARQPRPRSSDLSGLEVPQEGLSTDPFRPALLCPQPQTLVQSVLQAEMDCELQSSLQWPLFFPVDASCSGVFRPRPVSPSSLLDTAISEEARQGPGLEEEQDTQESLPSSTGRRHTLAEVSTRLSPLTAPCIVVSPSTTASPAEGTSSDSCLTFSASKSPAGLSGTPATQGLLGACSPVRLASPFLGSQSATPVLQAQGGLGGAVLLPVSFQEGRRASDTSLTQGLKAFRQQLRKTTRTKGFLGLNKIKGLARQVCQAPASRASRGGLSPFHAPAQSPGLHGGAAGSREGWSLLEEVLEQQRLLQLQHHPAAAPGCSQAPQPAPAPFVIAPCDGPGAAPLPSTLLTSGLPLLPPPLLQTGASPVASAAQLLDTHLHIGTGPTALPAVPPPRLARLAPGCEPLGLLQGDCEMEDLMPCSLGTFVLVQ
# Serine/threonine-protein kinase pim-1 (Homo sapiens), sequence (P11309 whole entry, looked up): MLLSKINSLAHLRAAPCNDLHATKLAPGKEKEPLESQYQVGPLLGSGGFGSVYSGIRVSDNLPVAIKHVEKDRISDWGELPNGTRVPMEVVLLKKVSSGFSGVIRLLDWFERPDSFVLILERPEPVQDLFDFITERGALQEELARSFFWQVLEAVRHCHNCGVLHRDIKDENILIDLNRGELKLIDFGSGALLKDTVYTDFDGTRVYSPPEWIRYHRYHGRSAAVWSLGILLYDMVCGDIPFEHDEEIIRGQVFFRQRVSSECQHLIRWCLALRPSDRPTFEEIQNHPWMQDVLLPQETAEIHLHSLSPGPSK
# Serine/threonine-protein kinase pim-2 (Homo sapiens), sequence (Q9P1W9 whole entry, looked up): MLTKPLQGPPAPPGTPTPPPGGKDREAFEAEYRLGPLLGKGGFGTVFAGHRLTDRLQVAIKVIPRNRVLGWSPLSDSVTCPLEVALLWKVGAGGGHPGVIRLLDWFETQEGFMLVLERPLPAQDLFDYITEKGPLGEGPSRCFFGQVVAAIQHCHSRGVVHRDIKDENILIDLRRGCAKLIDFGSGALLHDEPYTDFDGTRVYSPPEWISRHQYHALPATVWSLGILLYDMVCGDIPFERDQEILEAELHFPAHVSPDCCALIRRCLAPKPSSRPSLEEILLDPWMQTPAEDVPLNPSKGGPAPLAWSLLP
SMILES,inhibition [1] [%],inhibition [2] [%],inhibition [3] [%],inhibition [4] [%],inhibition [5] [%],inhibition [6] [%],inhibition [7] [%],inhibition [8] [%],inhibition [9] [%],inhibition [10] [%],inhibition [11] [%],inhibition [12] [%],inhibition [13] [%],inhibition [14] [%],inhibition [15] [%],inhibition [16] [%],inhibition [17] [%],inhibition [18] [%],inhibition [19] [%],inhibition [20] [%]
Nc1nc(-c2cccc(Cl)c2)c(-c2ccc3ncccc3n2)s1,-0.63,0.04,1.47,6.45,11.3,5.42,10.1,1.14,3.59,-0.44,0.44,1.25,4.87,2.21,4.45,3.24,9.29,4.96,14.6,3.03
[O-][S+]1CCN(Cc2ccc(-c3ccc4ncnc(Nc5ccc(OCc6cccc(F)c6)c(Cl)c5)c4c3)o2)CC1,2.61,0.34,0.46,5.93,8.77,7.01,6.77,0.76,2.24,0.73,0.11,0.21,1.34,2,2.05,5.68,12.1,8.92,10.4,5.39
FC(F)(F)c1cccc(-c2nn3ncccc3c2-c2ccnc(Nc3ccc4c(c3)OCCO4)n2)c1,1.86,0.04,-1.92,-0.01,2.06,1.75,0.4,0.41,0.7,-0.06,0.66,-1.58,-2.3,0.49,-0.29,3.06,6.62,3.42,6.02,0.3
c1ccc(COc2ccc(Nc3ncnc4ccc(-c5ccco5)cc34)cc2)cc1,1.38,0.95,1.6,4.05,5.22,1.07,2.25,-1.26,0.42,0.63,1.2,-0.14,0.8,0.38,0.36,1.4,7.46,-3.82,1.35,-0.27
Nc1ncc(-c2cccc(S(N)(=O)=O)c2)c2scc(-c3ccc(F)c(Cl)c3)c12,2.5,0.62,1.05,4.52,5.24,6.23,6.66,0.81,0.67,0.52,0.78,1.11,0.91,1.73,1.77,20.4,61,9.17,28.8,3.75
NC(=O)c1sc(-n2cnc3ccc(C(F)(F)F)cc32)cc1OCc1ccccc1Br,-0.94,-1.22,-1.68,4.21,7.92,5.06,4.43,-0.41,2.03,-0.42,-0.68,1.1,0.16,1.65,2.02,6.13,9.77,5.75,9.85,0.45
CS(=O)(=O)CCNCc1ccc(-c2ccc3ncnc(Nc4ccc(OCc5ccccc5)c(C(F)(F)F)c4)c3c2)o1,1.46,0,0.88,7.15,6.03,5.4,5.06,-0.57,1.31,0.54,1.13,-1.28,-0.2,1.1,1.66,4.5,6.16,4.8,2.29,0.23
Fc1cccc(COc2ccc(Nc3ncnc4sc(-c5ccco5)cc34)cc2Cl)c1,2.25,-0.19,0.63,5.6,5.83,4.96,5.36,-0.57,0.55,0.56,0.73,-1.54,-0.36,0.95,1.47,2.24,9.68,3.95,5.81,0.55
CC1=C(C(=O)Nc2cc(Cl)c3[nH]ncc3c2)C(c2ccc(C(F)(F)F)cc2)CC(=O)N1 (stereo not given),5.38,-0.35,0.16,3.83,6.61,3.02,4.01,0.67,0.15,0.31,-0.24,-0.23,-0.25,1.37,2.73,4.89,8.58,4.56,11.8,2.77
CCc1nn2ncccc2c1-c1ccnc(NC2CC2)n1,1.56,1.03,0.63,1.42,2.68,2.15,3.73,0.19,1.72,0.29,1.22,0.67,4.22,0.66,1.12,0.6,7.84,0.42,2.21,2.11
COc1ccc(CNC(=O)c2ccc(-c3cc(-c4nnc(C)o4)ccc3C)cc2)cc1,0.82,2.29,8.41,3.84,6.56,3.12,9.31,1.62,1.96,2.9,3.03,4.73,8.32,2.76,5.41,1.54,2.92,6.86,6.77,2.25
CCCN1CCC(c2ccc(Nc3nc(Nc4cc(F)ccc4C(N)=O)c4cc[nH]c4n3)c(OC)c2)CC1,41,0.01,20.7,51.3,80.7,25.7,71.7,7.64,45.3,1.98,13.3,8.07,49.4,6.44,40.9,10.1,14.7,10.9,11.7,0.75
Cc1cccc(Nc2ncc(-c3ccccc3)o2)c1,6.99,-0.74,1.15,2.49,0.97,2.92,3.71,1.11,0.94,0.15,0.42,-0.05,1.97,1.69,0.97,3.47,12.8,-1.34,9.41,2.6
CC(C)(CO)CNC(=O)c1ccc2c(c1)/C(=N/Nc1ccc(S(N)(=O)=O)cc1)C(=O)N2,32.2,1.39,0.43,6.19,29.9,0.52,3.4,2.44,18.9,0.31,4.28,1.57,14.2,-0.02,-0.16,3.06,27.7,-1.9,36,21.7
